rTrxR1 inhibitor – rat TrxR1 inhibition; recombinant rTrxR1, NADPH fluorescence consumption, selenite substrate; Potency, µM (top dose mostly 114 µM), inactives show at the highest dose activity change, negative = inhibition, most hits filed as inhibitors; 1% of 390,000 active; also: nearly all actives have a fitted effect of over 65% in size
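Rat TrxR1 (90 nM in the dispensed reagent) was pre-reduced with 400 uM NADPH for 5 min at room temperature, then incubated with compound for 15 min. After 400 uM selenite was added, NADPH fluorescence (Ex 340/Em 450 nm) was followed for 8 min.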
TrxR1 substrate – substrates of rat thioredoxin reductase 1; O89049; purified TrxR1 substrate turnover, NADPH consumption readout; Potency, µM (doses to about 114 µM), for the others: at the top dose activity change, negative = substrate turnover; 0.01% of 390,000 active; AID 588456; also: nearly all actives have a fitted effect of over 50% in size
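Rat TrxR1, dispensed at 90 nM, was prereduced with 400 uM NADPH (final) for 5 min at ~22 deg C, then incubated with compound 15 min before 400 uM selenite. A first-read NADPH fluorescence drop versus no-compound background flagged substrates.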
IDH1 R132H inh – human IDH1 R132H inhibition. Potency, µM (series often up to 76.6 µM), inactives show at the top dose activity change, negative = inhibition, most hits filed as inhibitors. 0.093% of 390,000 active. IDH1-R132H enzyme, NADPH consumption, diaphorase/resazurin fluorescence; also: nearly all actives have a fitted effect of over 65% in size
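IDH1-R132H (0.5 ug/mL dispensed) in pH 7.5 Tris buffer was preincubated 30 min with compound, then given a substrate mix of 0.016 mM NADPH and 2 mM alpha-KG for 80 min at room temperature; remaining NADPH was read by diaphorase/resazurin fluorescence.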
VDR inhibitor – blocks the human vitamin D receptor | AID 504847 | 0.93% of 400,000 active | Potency, µM, inactives show max response, negative = inhibition, hits mostly inhibitors | P11473 | VDR-SRC2-3 peptide fluorescence polarization, 2 h
Target sequence (P11473 whole entry, looked up): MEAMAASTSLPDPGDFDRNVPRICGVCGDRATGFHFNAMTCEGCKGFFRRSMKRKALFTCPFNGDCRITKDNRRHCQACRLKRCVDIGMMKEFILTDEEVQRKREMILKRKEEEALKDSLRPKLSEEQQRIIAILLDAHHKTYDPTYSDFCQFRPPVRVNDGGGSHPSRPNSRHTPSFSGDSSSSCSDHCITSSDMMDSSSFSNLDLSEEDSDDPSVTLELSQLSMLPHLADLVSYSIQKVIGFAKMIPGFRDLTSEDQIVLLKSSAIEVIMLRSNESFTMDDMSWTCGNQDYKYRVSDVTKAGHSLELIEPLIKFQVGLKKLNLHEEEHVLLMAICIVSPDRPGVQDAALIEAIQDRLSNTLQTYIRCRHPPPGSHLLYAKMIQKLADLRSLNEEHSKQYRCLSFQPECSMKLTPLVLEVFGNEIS
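FP read-out; VDR + SRC2-3 coactivator peptide; 23 nl compound by pintool; 2 h RT incubation; reagents held at 4 deg C, protected from light.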
PLK1 PBD block – blocks phosphopeptide binding to human PLK1 polo-box domain. 2.8% of 360,000 active. Plk1 PBD binding of FITC phosphopeptide, fluorescence polarization. Potency, µM, for inactives: max response, negative = inhibition, most hits filed as inhibitors. P53350; also: series mostly up to about 57 µM; nearly all actives have a fitted effect of over 65% in size
Sfp inh – blocks B. subtilis Sfp PPTase activity; Q9F4F7; Biochemical Sfp PPTase activity, qHTS; Potency, µM, for inactives: largest response in the series, negative = inhibition, hits mostly inhibitors; 3.5% of 310,000 active;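 also: the enzyme is Sfp with the accession as filed and its product quenches rhodamine fluorescence; 0% = enzyme reaction without inhibitor and -100% = no enzyme wells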
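Compounds were incubated with enzyme (final 15 nM) for 15 min at room temperature before substrate addition started the reaction. Fluorescence at 525 nm excitation, 598 nm emission was recorded immediately and after 30 minutes.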
* hit, by the source's call; ? = inconclusive; nt = no result shown; ! = not active in a repeat; [ ] = dose if it differs, or a comment. Sampled rows, rich in hits. Any-hit rate of the full collection: about 5.2%. Calls follow the shape of the dose curve; as a rule, active = well fitted curve in the direction sought with a large enough effect; inconclusive = small, poorly fitted or top-dose-only effect, or another doubt; inactive = no such curve, though single readings can be large; an effect the other way counts as inactive or inconclusive. Unless noted, % is scaled to controls: 0 for no effect and ±100 for the full control effect; potency is read from the fitted curve at half-maximal effect.

SMILES | rTrxR1 inhibitor | TrxR1 substrate | IDH1 R132H inh | VDR inhibitor | PLK1 PBD block | Sfp inh
COc1ccc(N(CC(=O)N2CCN(c3cccc(C)c3C)CC2)S(=O)(=O)c2c(C)noc2C)cc1 | 29% | 1% | 2% | -4% | 1% | 17%
N#Cc1c(-c2ccccc2)cc(-c2ccccc2)[nH]c1=O | 46% | 118% | 2% | -6% | -6% | 4%
COc1cccc(C(=O)NNC(=O)c2ccc3ccccc3c2O)c1 | 8% | -6% | -6% | -26% | -8% | nt
O=C(CC(c1ccccc1)(c1ccccc1)c1ccccc1)N[C@@H](Cc1ccccc1)C(=O)O | 11% | 5% | -6% | -15% | -4% | 12%
Cc1ccc(/C=N/NC(=O)c2cc(-c3ccccc3)nc3ccccc23)o1 | -21% | -11% | -8% | 1% | -3% | 50µM*
CCC(c1ccc(O)c(O)c1)C(CC)c1ccc(O)c(O)c1 (stereo not drawn) | 7.9µM* | 5% | -10% | 5% | ? | nt
CC1(C)CC(NCc2ccccc2)=CC(=S)N1 | nt | nt | nt | nt | -5% | nt
CC1=CSC2=NS(=O)(=O)CCN12 | 2% | -5% | 0% | -27% | 24µM* | -3%
CC(=O)Nc1ccc(Nc2c3c4c(cccc4n(C)c2=O)C(=O)c2ccccc2-3)cc1 | -16% | -11% | 5% | 11% | 6.7µM* | -4%
Nc1c(C(O)(C(F)(F)F)C(F)(F)F)ccc2ccccc12 | 16%[57.1 µM] | 15%[57.1 µM] | 9% | -5% | -4% | 45µM*
CC(=O)c1cccc(NC(=S)N2CCN(S(=O)(=O)c3ccccc3)CC2)c1 | 6% | 12% | 4% | -11% | ? | -22%
COc1ccc(C(=O)N/N=C(\C)c2ccc3c(c2)C2C=CCC2C(c2ccccc2)N3)cc1 (stereo not drawn) | ? | 7%[57.1 µM] | 6% | -24% | ? | 79µM*
COc1cc(C(=S)N2CCCC2)cc(OC)c1OC | 29% | -1% | 0% | -3% | -21% | 50µM*
CCOc1cccc2cc(-c3nc(-c4ccc(Cl)cc4)c(C)s3)c(=O)oc12 | 15%[57.1 µM] | 2%[57.1 µM] | 5% | 23% | nt | nt
O=c1cc(-c2ccccc2O)oc2cc(O)ccc12 | nt | nt | nt | 7% | nt | -4%
CC(=O)C1=C(C)NC(SCC(=O)c2ccc(-c3ccccc3)cc2)=C(C#N)C1c1cccnc1 (stereo not drawn) | nt | nt | nt | nt | nt | 22µM*
[O-]/C(=C(\C(=S)NCc1ccco1)[n+]1ccccc1)c1ccccc1Br | -25%[57.1 µM] | 1%[57.1 µM] | -4% | 28% | -27% | 13µM*
Cn1cc(Br)c(C(=O)n2cc(Br)cn2)n1 | -10%[57.1 µM] | 9%[57.1 µM] | -3% | ? | 17µM* | 3%
C(=C\c1ccnc2ccccc12)/c1ccc(N2CCNCC2)cc1 | ? | 5% | nt | nt | nt | nt
Cc1c(Cl)cccc1S(=O)(=O)N1CCC(C(=O)NNC(=O)C2CC2)CC1 | 19% | 8%[57.1 µM] | 23% | 24% | 24µM* | 9%
COc1ccc(C(CNC(=O)c2nn(-c3ccccc3)c(=O)c3ccccc23)N2CCOCC2)cc1 (stereo not drawn) | 13%[57.1 µM] | 1%[57.1 µM] | -4% | 5% | -14% | nt
COC(=O)c1ccc(COC(=O)[C@@H]2CC(O)CN2S(=O)(=O)c2ccccc2[N+](=O)[O-])cc1 (stereo partly drawn) | -19% | -18% | -2% | 3% | -9% | nt
C=CCOC(=O)Nc1nc(CCNC(=O)OC(C)(C)C)c(C(=O)O)s1 | nt | nt | nt | nt | -13% | nt
c1ccc(Cc2nnc3sc(-c4ccco4)nn23)cc1 | -6% | -3% | 7% | ? | 21µM* | -5%
Cc1sc(NC(=O)CS(=O)(=O)c2ccccc2)c(C#N)c1C | 1% | -6% | 5% | -13% | -9% | nt
CCC(C)NCCOCCOc1ccc(Cl)cc1Br (stereo not drawn) | 20%[57.1 µM] | 11%[57.1 µM] | 4% | -16% | -17% | 50µM*
Cc1ccc(S(=O)(=O)c2nc(C(C)(C)C)oc2N2CCOCC2)cc1 | 0.56µM* | 11%[57.1 µM] | 0% | ? | ? | 28µM*
Cc1ccc(-c2cc(C(=O)N3CCN(c4ccc(F)cc4)CC3)c3ccccc3n2)o1 | 18%[57.1 µM] | 11%[57.1 µM] | 5% | 0% | -27% | 25µM*
